We go through 96 molecules from PubChem BioAssay AID1321 (The Scripps Research Institute Molecular Screening Center, 2008).

Out of some 220,000 compounds screened, about 2,600 (1.2%) were called active. The sample as a whole holds a higher share of actives than the screen did. A number with no mark means an inactive call.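 Rule for the calls: active = activation above the mean of all tested compounds plus 3 SD, set per screening run (cut at about 8.8% in these data); inactive = the rest.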

In the assay the target is Wee1-like protein kinase (Homo sapiens) (UniProt P30291). The assay is described as follows: compounds stabilizing Wee1-luciferase fusion – cell-based, HeLa, Wee1K328M-luciferase, luminescence, primary screen (AID 1321).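 Note: cells exposed to compound for 20 h before luminescence read; 0% = DMSO alone and 100% = MG132 at 30 µM.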 The note with it: HeLa Luc-Wee1K328M stability, at 5 µM, active compounds read high, 100% = proteasome inhibitor MG132 effect.
Take `c1ccc(-n2ncc3c(N4CCCC4)ncnc32)cc1`: the reporter increase was 5.02%.

Take `Cc1cc(C)c2nc(NC(=O)c3ccc4c(c3)OCO4)sc2c1`: the reporter increase was -0.87%.

As to `Nc1ccc(C(=O)OCC(=O)NC2CCS(=O)(=O)C2)cc1[N+](=O)[O-]` (stereo unspecified), the reporter increase is -1.54%.

As for `CCCC1CCC(=NNC(=S)NCCc2ccccc2)CC1` (stereo unspecified), the reporter increase was -0.9%.

For `CC(Sc1nnnn1C1CCCCC1)C(=O)O` (stereo unspecified), the reporter increase is -1.64%.

Regarding `O=C(NN1C(=O)C2C(C1=O)C1C=CC2C12CC2)c1ccccc1Cl` (stereo unspecified), the reporter increase is 1.5%.

As to `CCOC(=O)c1c(C)nn(-c2ncccc2NC(=O)CCC(=O)O)c1C`, the reporter increase is -3.19%.

In the case of `CC(=O)c1ccc(NC(=O)C2CC(=O)Nc3nc4ccccc4n32)cc1` (stereo unspecified), the reporter increase was 11.6% (active).

In the case of `Cn1c(SCC(=O)Nc2ccc(Cl)cc2)nc(O)cc1=O`, the reporter increase was -2.26%.

`CC(C)CNC(=O)C(=O)NCc1ccccc1`: the reporter increase is -2.69%.

For the molecule `COc1cc(OC)cc(/C(N)=N/O)c1`, the reporter increase is 5.93%.

For the molecule `Cc1ccc(-c2nc(CS(=O)CC(=O)NC3CCCC3)c(C)o2)cc1` (stereo unspecified), the reporter increase is 2.35%.

For the molecule `OCCC1CN(Cc2cnc(-c3ccccc3)s2)CCN1CCc1ccccc1` (stereo unspecified), the reporter increase was 9.46% (active).

Turning to `CCCOC(=O)c1cc2ccccc2oc1=O`, the reporter increase was -1.59%.

For the molecule `Cn1c(SCC(=O)c2ccc(F)cc2)nnc1-c1ccccn1`, the reporter increase was -0.76%.

For `S=c1nc2ccccc2c2nc(-c3cccnc3)[nH]n12`, the reporter increase is 1.58%.

As to `COc1ccc(CCNS(=O)(=O)c2ccc(C(=O)NCc3ccco3)cc2)cc1OC`, the reporter increase was -0.79%.

For the molecule `O=C(NCC1CCCO1)c1ccccc1-c1nc(-c2ccccc2Cl)no1` (stereo unspecified), the reporter increase is -0.52%.

Consider `CC(=O)Nc1ccc(OCC(=O)NCc2ccc(C)cc2)cc1`, for which the reporter increase is -0.21%.

For the molecule `CCCC(=O)N(CCc1ccccc1)Cc1nc2ccccc2c(=O)[nH]1`, the reporter increase is -2.77%.

For `CCOC(=O)Cc1cc(=O)[nH]c(/N=C(\N)Nc2ccc(OC)cc2)n1`, the reporter increase is 0.86%.

Take `Cc1ncn2cc(-c3ccc(Cl)cc3Cl)[nH]c(=O)c12`: the reporter increase is -1.11%.

As for `O=C(NCc1csc(-c2cccs2)n1)C1CC1`, the reporter increase is -1.28%.

Consider `CCCCCCCCCCCCN1C(=O)CSC1c1cccnc1` (stereo unspecified), for which the reporter increase is -0.61%.

With `CNC(=S)NNC(=O)c1oc2nc(-c3ccccc3)cc(-c3ccco3)c2c1N`, the reporter increase was -0.32%.

Regarding `O=P(O)(CN1CCCCCC1)C1Cc2ccccc2C1`, the reporter increase is 2.27%.

As to `Cn1c(SCC(=O)N/N=C/c2ccc(O)c(O)c2)nc2ccccc21`, the reporter increase is 3.18%.

As to `CCOP(=O)(OCC)C(Nc1ccc([N+](=O)[O-])cc1)c1ccc(Cl)cc1` (stereo unspecified), the reporter increase was 0.66%.

In the case of `Cc1coc2cc3oc(=O)c(CCC(=O)O)c(C)c3cc12`, the reporter increase was 5.73%.

As for `O=C(NC(=S)Nc1cccc2c(O)cccc12)c1cccc(Br)c1`, the reporter increase was -1.09%.

For `CC1(C)CC(N2CCN(C(c3ccccc3)c3ccccc3)CC2)=CC(=[N+]2CCCCC2)C1`, the reporter increase is -0.62%.

In the case of `Clc1ccc(CSc2nnc3c(n2)[nH]c2ccccc23)cc1`, the reporter increase was 4.2%.

On to `CCC(=O)Nc1cccc(NC(=O)c2cccnc2)c1`, for which the reporter increase is 14.3% (active).

As for `CCOc1ccc(N2CC(C(=O)N/N=C/c3sccc3C)CC2=O)cc1` (stereo unspecified), the reporter increase was -2.91%.

Turning to `O=C(N/N=C/c1ccco1)c1csc2c1CCCC2`, the reporter increase was 9.05% (active).

Regarding `CN(C(=O)COC(=O)c1cc(-c2ccco2)nc2ccccc12)C1CCS(=O)(=O)C1` (stereo unspecified), the reporter increase was -1.15%.

On to `O=C(Nc1ccccc1)Nc1ccc(C(F)(F)F)cn1`, for which the reporter increase was 0.31%.

For the molecule `Cc1ccc(-c2noc(CN3CCN(Cc4ccccc4)CC3)n2)cc1`, the reporter increase was 0.1%.

As to `c1ccc(Nc2nc(-c3ccncc3)cs2)nc1`, the reporter increase was 11.1% (active).

As for `COc1cc(C(=O)Nn2c(O)c(C3=c4ccccc4=NC3=O)sc2=S)ccc1O`, the reporter increase is -2.51%.

For the molecule `CCC(=O)Nc1ccc(C(=O)Nc2cccc(OC)c2)cc1`, the reporter increase was 0.16%.

Regarding `COc1cc2nc(Cl)nc(NCCO)c2cc1OC`, the reporter increase is -0.52%.

As for `COc1ccc(Nc2ncc(C(=O)N3CCN(c4ccccc4OC)CC3)c3ccccc23)cc1`, the reporter increase is 8.82% (active).

As for `COC(=O)CC1=NN(c2nc(C)cc(C)n2)C(=O)C1`, the reporter increase is 15.3% (active).

On to `Cc1onc(NC(=O)c2ccc([N+](=O)[O-])o2)c1Br`, for which the reporter increase was 0.61%.

As for `CCOC(=O)C1CCN(C(=O)Nc2ccc(C)c(Cl)c2)CC1`, the reporter increase was 3.42%.

Regarding `CCC(=O)/C=C1\Sc2ccccc2N1CC`, the reporter increase was -1.98%.

As for `Cc1nnc(SCC(=O)N2c3ccccc3C(C)(c3ccc(Cl)cc3)CC2(C)C)s1` (stereo unspecified), the reporter increase was 11.3% (active).

Regarding `O=C(CCS(=O)(=O)c1ccccc1Cl)Nc1ccc(S(=O)(=O)Nc2ncccn2)cc1`, the reporter increase is -2.3%.

For `O=C(CSc1nnc(-c2cccs2)n1-c1ccccc1)N1CCN(C(=O)c2ccco2)CC1`, the reporter increase was -2.17%.

For the molecule `CC(CNS(=O)(=O)c1ccc(Br)cc1)CN(C)C` (stereo unspecified), the reporter increase was -0.62%.

Take `COCC(C)OC(=O)c1c(N)n(CCCN2CCOCC2)c2nc3ccccc3nc12` (stereo unspecified): the reporter increase is -0.94%.

Take `Cc1ccccc1NC(=O)Nc1ccccc1N1CCCCC1`: the reporter increase is 2.91%.

Consider `O=S(=O)(NCc1ccccn1)c1ccc(F)cc1`, for which the reporter increase was -3.61%.

For `C/C=C/c1ccc(OCCCCN2CCC(C)CC2)c(OC)c1`, the reporter increase was 28.9% (active).

With `O=C(O)c1cccc2c1C(=O)N(C1CCCCC1)C2`, the reporter increase is -0.13%.

For `O=S(=O)(Nc1ncccn1)c1ccc(NS(=O)(=O)c2cccc(Cl)c2Cl)cc1`, the reporter increase is 9.1% (active).

Consider `Cc1cc(C(=O)NNC(=S)Nc2ccccc2C)cs1`, for which the reporter increase is 10.1% (active).

In the case of `O=C(NC(=O)c1cc(OCC(F)(F)F)ccc1OCC(F)(F)F)Nc1ccccc1`, the reporter increase is -0.42%.

In the case of `OCCN1CCN(C(=S)c2ccc(-c3ccccc3)cc2)CC1`, the reporter increase was -3.59%.

As for `COc1ccc(CN2C(=O)C(C)S/C2=N/N=C/c2ccco2)cc1` (stereo unspecified), the reporter increase was 5.4%.

Turning to `CCOC(=O)c1[nH]c(C)c(C(=O)OCC(=O)N2c3ccccc3CC2C)c1C` (stereo unspecified), the reporter increase was 15.6% (active).

Take `Cc1ccc(/C=N/NC(=S)Nc2cccc(S(=O)(=O)N(C)C)c2)o1`: the reporter increase was 9.21% (active).

As for `CN(C)S(=O)(=O)c1cccc(NC(=S)NCc2ccc3c(c2)OCO3)c1`, the reporter increase was 3.85%.

Regarding `O=C(Nc1ccccc1)c1cccnc1Nc1ccccc1`, the reporter increase is -2.05%.

For `CN1C(=O)/C(=C/C=C2\SCCN2C)OC1=S`, the reporter increase is 9.67% (active).

With `Cc1ccsc1/C=N/n1c(=S)[nH]nc(C)c1=O`, the reporter increase was 11.5% (active).

`Cc1cccc2c(=O)n3c(nc12)CCCCC3`: the reporter increase was -0.11%.

With `CCOC(=O)N1CCN(c2c(NCCN3CCN(c4ccccc4F)CC3)c(=O)c2=O)CC1`, the reporter increase is -1.76%.

Take `COc1ccc(NC(=O)CCN2C(=O)/C(=C/c3ccc4c(c3)OCO4)SC2=S)cc1`: the reporter increase was 0.36%.

In the case of `CCOc1cc2[nH]c(=S)n(Cc3ccc(C(=O)NCCOC)cc3)c(=O)c2cc1OCC`, the reporter increase is -1.62%.

As for `O=c1c2ccccc2nnn1CSc1nnnn1-c1ccccc1`, the reporter increase is 9.56% (active).

Turning to `Cc1ccc(S(=O)(=O)c2c(N)n(C)c3nc4ccccc4nc23)cc1`, the reporter increase is -2.43%.

In the case of `Cc1ccc(-c2nc(SCC(=O)Nc3ccccc3OC(F)F)c3c(C)c(C(=O)O)sc3n2)cc1`, the reporter increase is -1.68%.

Turning to `Cc1nc2cccnc2nc1C`, the reporter increase was 6.05%.

Regarding `CCCNC(=O)NCc1ccc(N2CCCC2=O)cc1`, the reporter increase is 10.3% (active).

On to `CSc1nc(-c2ccco2)nn1C(=O)c1ccccc1Cl`, for which the reporter increase was -1.69%.

For the molecule `CC1=NOC(=O)/C1=C\c1ccccc1`, the reporter increase was -0.32%.

In the case of `CN1CCN(c2ccc(CNS(=O)(=O)c3cccc(F)c3)cc2)CC1`, the reporter increase is -0.49%.

With `COCC1CCCN(Cc2nc(-c3ccc4c(c3)OCO4)no2)C1` (stereo unspecified), the reporter increase is 9.73% (active).

Consider `Cc1cc(C)c2c(n1)nn1c(-n3ccnc3)cc(C)nc21`, for which the reporter increase was 2.99%.

As to `CCOC(=O)C1=C(c2ccccc2)NC(=S)NC1c1ccc(Cl)cc1` (stereo unspecified), the reporter increase is 3.7%.

For the molecule `CSc1nnnn1-c1c(C)cc(C)cc1C`, the reporter increase was -0.91%.

As for `CCOc1ccc(CN(Cc2ccco2)S(=O)(=O)c2ccc(-n3cnnn3)c(OC)c2)cc1`, the reporter increase is 1.7%.

Consider `O=C(O)c1ccc(/C=N/NC(=O)c2ccc(Br)cc2)cc1`, for which the reporter increase is 0.91%.

For `COc1cc2[nH]c(=S)n(Cc3ccc(F)cc3)c(=O)c2cc1OC`, the reporter increase is 12.6% (active).

On to `O=c1cc(CSc2ccc(Cl)cc2)nc(N2CCOCC2)[nH]1`, for which the reporter increase was 4.27%.

Take `O=[N+]([O-])C(=c1ccc2c(c1)N1C3=C(CCCC3)CC3CCCCC31N=2)[N+](=O)[O-]` (stereo unspecified): the reporter increase is -2.36%.

With `O=C(O)C(c1ccccc1)C1(O)CCCCC1` (stereo unspecified), the reporter increase is 7.89%.

Regarding `O=C(NCc1ccccc1)c1ccc(S(=O)(=O)Nc2cccc(C(F)(F)F)c2)cc1`, the reporter increase was -0.38%.

Regarding `Cc1nnsc1C(=O)N/N=C/c1ccccc1Cl`, the reporter increase was 2.61%.

On to `O=C(NCc1ccco1)C1CCCN1S(=O)(=O)c1ccccc1C(F)(F)F` (stereo unspecified), for which the reporter increase is -1.13%.

With `COc1ccc(-c2nnco2)cc1OC`, the reporter increase is -2.71%.

As to `O=C(Nc1ccc(S(=O)(=O)Nc2nccs2)cc1)c1cccc(S(=O)(=O)N2CCOCC2)c1`, the reporter increase was -2.58%.

As to `OCCC1CN(Cc2cccc(O)c2)CCN1CCc1ccccc1` (stereo unspecified), the reporter increase was -3.15%.

Regarding `CCCC(=O)Nc1ccc2c(c1)nc(CCNC(=O)c1ccco1)n2C`, the reporter increase is 1.75%.
